# PubChem BioAssay AID1739 (National Center for Advancing Translational Sciences (NCATS), 2009)
# Inconclusive results are not listed. Entries that show only a call come without a potency. Active and inactive are the calls of the source. Calls follow the shape of the dose curve; as a rule, active = well fitted inhibition curve with a large enough effect; inconclusive = small, poorly fitted or top-dose-only effect; inactive = flat fitted curve, though single readings scatter.
# Test: Counterscreen Assay for Enhancers of SMN2 Splice Variant Expression: Modulation of SMN1 Expression
# Settings: HEK293 SMN1-luciferase reporter, luminescence, 30-36 h; series mostly up to 22.8 µM
# Summary of the method: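 Luciferase counterscreen for nonspecific expression modulators: SMN1-luciferase chimera stably expressed in HEK293, 2000 cells/well, treated 30-36 h at 37C with compound or 4.5mM sodium butyrate control, then One Glo luminescence read.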
row,Structure (SMILES),Potency
1,CN1CCN(c2nc(-c3ccc(Br)cc3)nnc2-c2ccccc2)CC1,inactive
2,Cc1nnc(-c2ccccc2)[nH]c1=O,inactive
3,Cc1ccc(C(=O)Cn2c3c(sc2=N)CCCC3)cc1,7.94 µM (active)
4,OCCCNc1nc(-c2ccc(Br)cc2)nnc1-c1ccc(Cl)cc1,inactive
5,O=C1CCC(C(=O)Nc2cccc3ccccc23)N1 (stereo not drawn),inactive
6,CC(C)(C)n1nnnc1C(c1ccc2ncccc2c1)N1CCSCC1 (stereo not drawn),inactive
7,FC(F)(F)c1cccc(Oc2nc(-c3ccccc3)nnc2C(F)(F)F)c1,inactive
8,OCCCNc1nc(-c2ccc(Cl)cc2)nnc1-c1ccccc1,inactive
9,COc1ccc(-c2csc(N3CCC(c4ccccc4)CC3)n2)cc1,inactive
10,COc1ccc(-c2csc(N3CCC(C(N)=O)(N4CCCCC4)CC3)n2)cc1,inactive
11,CC1CN(c2nc(-c3ccc(Br)cc3)nnc2-c2ccccc2)CC(C)N1 (stereo not drawn),inactive
12,NC(=O)C1(N2CCCCC2)CCN(c2nc(-c3ccccc3)cs2)CC1,inactive
13,O=C(NCCCNCCCNC(=O)c1ccccn1)c1ccccn1,inactive
14,Clc1ccc(-c2nnc(-c3ccccc3)nc2-c2c[nH]c3ccccc23)cc1,inactive
15,FC(F)(F)c1nnc(-c2ccccc2)nc1Oc1ccccc1,inactive
16,CC(C)Nc1nc(-c2ccccc2)nnc1-c1ccccc1,inactive
17,Clc1nc(NCc2ccco2)c2[nH]cnc2n1,inactive
18,Cn1cnc2c(NCc3ccco3)ncnc21,inactive
19,O=c1cc(N2CCN(c3cccc(Cl)c3)CC2)[nH]c(=O)n1C1CCCCC1,inactive
20,NC(=O)N1c2ccccc2C=Cc2ccccc21,inactive
21,Cc1[nH]c2ccccc2c1-c1nc(-c2ccc(Cl)cc2)nnc1-c1ccccc1,inactive
22,O=C(NCc1cccs1)C(=O)NCC1OCCCN1S(=O)(=O)c1ccccc1 (stereo not drawn),inactive
23,OCCCNc1nc(-c2ccc(Cl)cc2)nnc1-c1ccc(Br)cc1,inactive
